93 compounds from PubChem BioAssay AID1445 (SRMLSC, 2008) can be followed below.

In all, about 220,000 compounds went through this assay and about 910 (0.41%) were called active. The sample holds actives, similar compounds and a random draw of the others, so the mix is not that of the screen. Entries with a potency or affinity are not part of this list. A number with no mark means an inactive call.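 The calls were made as follows: active = primary inhibition above the hit cutoff, then over 50% inhibition at one or more dose response concentrations (cut at about 23% in these data, passing the limit was not always enough); inconclusive = conflicting primary data, or primary hits not chosen for dose response; inactive = low primary inhibition, or under 50% at every dose.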

For this assay, the target named is Aminopeptidase N (Plasmodium falciparum (isolate 3D7)) (UniProt O96935). In words: P. falciparum M1AAP inhibitors, biochemical, fluorogenic H-Leu-NHMec substrate, 1536-well (AID 1445).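 Also: plate controls were DMSO full reaction for no effect and no enzyme background for full effect.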 As to conditions: recombinant M1AAP, H-Leu-NHMec fluorogenic kinetic assay; at 30 µM, active compounds read high unless noted.
Chain of Aminopeptidase N (Plasmodium falciparum (isolate 3D7)) (O96935 whole entry, looked up): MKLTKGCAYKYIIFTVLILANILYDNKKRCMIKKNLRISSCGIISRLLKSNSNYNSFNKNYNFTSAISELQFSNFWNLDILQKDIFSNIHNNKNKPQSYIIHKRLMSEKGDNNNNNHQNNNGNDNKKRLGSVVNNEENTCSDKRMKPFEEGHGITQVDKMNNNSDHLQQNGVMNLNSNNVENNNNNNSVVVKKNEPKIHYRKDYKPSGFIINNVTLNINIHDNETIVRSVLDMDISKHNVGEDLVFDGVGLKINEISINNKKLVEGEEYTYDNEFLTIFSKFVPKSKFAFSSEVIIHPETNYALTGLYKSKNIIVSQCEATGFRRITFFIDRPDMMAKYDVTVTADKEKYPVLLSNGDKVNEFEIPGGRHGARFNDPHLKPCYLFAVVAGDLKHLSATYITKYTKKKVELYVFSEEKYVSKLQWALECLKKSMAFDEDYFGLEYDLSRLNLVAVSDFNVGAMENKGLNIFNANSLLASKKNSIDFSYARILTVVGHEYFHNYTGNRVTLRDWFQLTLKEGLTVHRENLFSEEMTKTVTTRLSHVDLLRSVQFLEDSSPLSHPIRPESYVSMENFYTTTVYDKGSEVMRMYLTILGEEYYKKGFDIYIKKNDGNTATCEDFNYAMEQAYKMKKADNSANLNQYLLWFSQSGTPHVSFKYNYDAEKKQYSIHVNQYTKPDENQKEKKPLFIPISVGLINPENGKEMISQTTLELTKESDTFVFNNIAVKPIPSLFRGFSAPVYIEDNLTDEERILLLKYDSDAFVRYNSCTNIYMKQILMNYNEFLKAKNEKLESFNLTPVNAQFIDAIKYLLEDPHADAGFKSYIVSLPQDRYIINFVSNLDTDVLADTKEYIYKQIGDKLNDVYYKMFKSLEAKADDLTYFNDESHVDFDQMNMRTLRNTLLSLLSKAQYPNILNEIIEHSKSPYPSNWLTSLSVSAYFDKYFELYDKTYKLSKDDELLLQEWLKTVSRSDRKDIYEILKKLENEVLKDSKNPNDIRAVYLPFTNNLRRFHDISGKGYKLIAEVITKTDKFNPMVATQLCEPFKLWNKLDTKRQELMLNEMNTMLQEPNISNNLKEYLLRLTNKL
For `CCOC(=O)COc1ccc(/C=C/[N+](=O)[O-])c(OCC(=O)OCC)c1`, the inhibition is 1.07%. To `Cn1c(=O)c(C(=O)COC(=O)c2cc(-c3ccccc3)nc3ccccc23)c(N)n(Cc2ccccc2)c1=O` belongs 3.89%; to `O=c1cnnc(N/N=C/c2ccc3c(c2)OCO3)[nH]1`, 4.09%. In the case of `CC1CCc2nc3ccc(S(=O)(=O)N4CCC(C(=O)NC5CCCC5)CC4)cc3c(C(=O)O)c2C1` (stereo not drawn), the inhibition was 23.4% (active). As to `O=Cc1cn(CC(=O)N2CCc3ccccc32)c2ccccc12`, the inhibition is 2.93%. As for `O=C1c2oc3ccc(F)cc3c(=O)c2C(c2cccc(O)c2)N1CCCN1CCOCC1` (stereo not drawn), the inhibition is -3%. The same measure for `CC(=O)Oc1cc2oc(=O)c3c(c2cc1Cl)CCC3`: 38.1%. To `Cc1ccc(NC(=O)CN2C(=O)c3ccccc3C2=O)nc1` belongs 1.04%; to `CCn1nnnc1NCc1ccc(N2CCCC2)cc1`, 5.58%. For the compound `CCOCCCn1c(=S)[nH]c2cc(C(=O)NCCCN(CC)CC)ccc2c1=O`, the inhibition was 12.3%. In the case of `Cc1cccc(C(=O)NNC(=O)c2ccc(Cl)cc2)c1O`, the inhibition was 27.7% (active).

As to `COc1ccc(OC)c(S(=O)(=O)N2CCC(C(=O)NCCc3ccc(OC)c(OC)c3)CC2)c1`, the inhibition is -4.37%. With `O=C1CC(c2ccco2)CC(O)=C1C=Nc1cc(Cl)cc(Cl)c1` (stereo not drawn), the inhibition was -0.66%. The same measure for `CCOC(=O)N=Nc1c(O)n(CC)c2ccccc12`: 3.07%; for `COc1cccc(N2C(=O)CC(N3CCN(CCN=CC4=C(O)CC(C)(C)CC4=O)CC3)C2=O)c1` (stereo not drawn): 5.88%.

On to `CCc1cc(=O)oc2cc(C)c(CN3CCCC(C)C3)c(O)c12` (stereo not drawn), for which the inhibition was 2.92%. Consider `CCCCC(=O)NC(NC(=O)CCCC)c1ccc(OCC(C)C)c(OC)c1`, for which the inhibition is 4.4%. Turning to `CCCS(=O)(=O)NCc1ccc2c(c1)cc(C)n2C`, the inhibition is 7.58%. For the compound `O=C(O)C(Cc1ccccc1)N1C(=O)/C(=C/c2cccnc2)SC1=S` (stereo not drawn), the inhibition is 5.04%.

For `CCC(C)(C)n1nnnc1C(c1ccc2ncccc2c1)N1CCN(c2ccc(O)cc2)CC1` (stereo not drawn), the inhibition is 4.2%.

On to `Cc1c(NC(=O)CN2C(=O)NC3(CCCCC3)C2=O)c(=O)n(-c2ccccc2)n1C`, for which the inhibition is -1.23%. The same measure for `COc1cccc2c(=O)c3cccc(N)c3[nH]c12`: 17.7%; for `CSc1cccc(-n2cc(-c3ccc4c(c3)OCO4)[nH]c2=O)c1`: 25.8% (active); for `O=C(NCc1cccs1)C1CCCN(S(=O)(=O)c2ccc3c(c2)OCO3)C1` (stereo not drawn): 8.66%.

For `CCOC(=O)c1ccc2[nH]c3c(c2c1)CCCC3O` (stereo not drawn), the inhibition was 0.31%. To `CN1CCc2c(sc(NC(=O)c3ccc(S(=O)(=O)N4CCc5ccccc54)cc3)c2C(N)=O)C1` belongs 5.03%; to `CCOC(=O)c1c(-c2ccc(-c3ccccc3)cc2)csc1NC(=O)C1C2CCC(O2)C1C(=O)O` (stereo not drawn), 3.79%; to `Cn1ncc2cc(NC(N)=S)ccc21`, 5.67%.

`NC(N)=Nc1nc(-c2ccccc2)c2ccccc2n1`: the inhibition was 5.22%. To `Cc1cc(C)nc(NC(=O)/C=C/c2ccc3c(c2)OCO3)c1` belongs 4.5%. The same measure for `Cc1ccc(C(=O)/C=C2/NC(=O)CS2)cc1`: 17.7%. To `O=C(NCCCc1ccccc1)c1cc([N+](=O)[O-])ccc1Cl` belongs 3.08%; to `CCCCc1cc(=O)oc2cc(OCC(=O)N(CC)CC)c(Cl)cc12`, 6.8%; to `Cc1ccc(C(=O)N/N=C\c2ccc(-c3ccc([N+](=O)[O-])cc3)o2)cn1`, 9.19%.

With `O=C(Nc1nc(-c2cc3ccccc3oc2=O)cs1)c1ccco1`, the inhibition was 13.4%.

Consider `CCOc1cc(/C=C2/SC(=O)N(CC(=O)N3CCc4ccccc4C3)C2=O)ccc1OCC(=O)O`, for which the inhibition was 12.8%.

With `Nc1c(N(CCO)C(=O)C2CCCCC2)c(=O)[nH]c(=O)n1Cc1ccccc1`, the inhibition is 3.34%.

Regarding `O=C(CCC(=O)Nc1ccc(Br)cc1)N/N=C/c1cc([N+](=O)[O-])ccc1O`, the inhibition is 13.8%. To `Brc1c(CSc2nncn2-c2ccccc2)nc2ncccn12` belongs 9.69%; to `CC(CN1CCCC1)C(=O)NN` (stereo not drawn), -2.99%; to `Cc1noc(NS(=O)(=O)c2ccc(NC(=O)CSc3n[nH]c(-c4ccccc4)n3)cc2)c1C`, 19.9%. As to `O=C(Cn1cnc2ccccc21)N/N=C/c1ccccc1[N+](=O)[O-]`, the inhibition is -4.86%. With `CCCCc1cc(=O)oc2cc(OCc3cc(OC)c(OC)c(OC)c3)c(Cl)cc12`, the inhibition is -3.71%. With `Cc1ccc(NC(=O)C2CCN(C(=O)c3ccccc3C)CC2)cc1`, the inhibition is 4.97%. Regarding `COc1ccc(OC)c(NC(=S)NCc2cccnc2)c1`, the inhibition is 4.71%. The same measure for `N#CC1=C(N)C2=CCCC[C@H]2[C@H](c2ccc(Br)cc2)C1(C#N)C#N`: 1.37%. To `O=C(O)CCC(=O)N(Cc1cccnc1)Cc1cccc(F)c1` belongs 6.62%; to `C/C(Cn1cnc([N+](=O)[O-])n1)=N\NC(=O)c1ccccc1`, 15.8%; to `Cc1c2c(nc3c(C(=O)NC4CCCCC4C)cnn13)CCCC2` (stereo not drawn), 3.74%.

On to `Fc1ccccc1-c1nc2nc3ccccc3nc2n1CC1CCCO1` (stereo not drawn), for which the inhibition was 14.5%. `CCOC(=O)c1cc2sccc2n1CC(=O)OC`: the inhibition is 5.03%.

On to `Cc1ccc(C2=NN(C(=O)CCC(=O)O)C(c3cccs3)C2)cc1` (stereo not drawn), for which the inhibition was -2.92%.

For `Cc1nnc(NC(=O)c2sc3ccccc3c2Cl)s1`, the inhibition was 27.1% (active). To `O=C(c1ccco1)N1CCN(Cc2cccnc2)CC1` belongs 3.43%; to `CC(C)Oc1ccc(C(CC(=O)O)NC(=O)C2CCCCC2)cc1` (stereo not drawn), -1.13%. Take `CCn1c(COc2cccc(C)c2C)nnc1SCC(=O)Nc1cc(C)on1`: the inhibition was 7.39%.

For the compound `CC(C)C(=O)NCCc1nc2ccccc2n1CCCOc1ccc(Cl)cc1`, the inhibition was 10.4%. The same measure for `CC1=NOC(=O)/C1=C/c1ccc(-c2ccc(Cl)cc2)o1`: 5.39%; for `Cc1ccc2nc(N=C(N)N)nc(C)c2c1`: 10.4%. The same measure for `O=C1c2oc3ccccc3c(=O)c2C(c2cccc(O)c2)N1CCCN1CCOCC1` (stereo not drawn): 26.8% (active).

In the case of `O=C(O)C1C2C=CC(C2)C1C(=O)NCc1cccnc1` (stereo not drawn), the inhibition is 2.34%. Turning to `CC1(C)Cc2nc3sc(C(=O)NCCO)c(N)c3cc2CO1`, the inhibition is 1.79%.

Consider `O=C(NCc1ccc2c(c1)OCO2)C1CCCN(S(=O)(=O)c2cccc3cccnc23)C1` (stereo not drawn), for which the inhibition was 18.6%. As to `CSc1nc(-c2ccccc2)c(C#N)c(=O)[nH]1`, the inhibition is 2.21%. Regarding `CCN(CC)CCCNc1oc(-c2ccccc2[N+](=O)[O-])nc1C#N`, the inhibition is 9.93%. As to `NS(=O)(=O)c1ccc(CCNC(=O)CSc2ccc(Cl)cc2)cc1`, the inhibition was 9.38%. To `Cc1ccc(CN2C(=O)N/C(=C/c3ccc(-c4ccc(C(=O)O)cc4)o3)C2=O)cc1` belongs 6.65%; to `CC(C)CN(Cc1c(O)ccc2c3c(c(=O)oc12)CCC3)CC(C)C`, 34.7%; to `CCOC(=O)N1CCN(C(=O)c2ccc3c(c2)ncn3C2CCCC2)CC1`, 2.32%.

Consider `O=C(CCn1nnc2ccccc2c1=O)N[C@@H](Cc1c[nH]c2ccccc12)C(=O)O`, for which the inhibition is 9%. As for `Nc1ccccc1SCc1ccccc1Cl`, the inhibition was 1.31%. Take `CCOc1ccc(S(=O)(=O)N(CC(=O)N/N=C/c2ccc(-c3ccc([N+](=O)[O-])cc3)o2)c2ccccc2)cc1`: the inhibition was 15.9%.

For the compound `O=C(Nc1ccccc1Oc1ccccc1)c1cccc([N+](=O)[O-])c1`, the inhibition is 6.7%.

In the case of `COC(=O)c1ccc(N(C(=O)CNC(=O)c2ccco2)C(C(=O)NC2CCCC2)c2ccco2)cc1` (stereo not drawn), the inhibition was -1.68%. The same measure for `COc1ccccc1-c1c(C)oc2c(CN3CCN(C)CC3)c(O)ccc2c1=O`: 8.67%; for `CCCCNC(=O)CSc1nc2ccsc2c(=O)n1CCCC(=O)NCCc1ccc(S(N)(=O)=O)cc1`: 4.74%. To `FC(F)(F)c1cc(-c2cccs2)nc2cc(-c3cccs3)nn12` belongs 2.78%; to `Cc1ccc(CCNS(=O)(=O)c2cnc[nH]2)cc1`, 1.38%; to `Cc1cc(=O)oc2cc(Oc3ccc(C(N)=O)cc3[N+](=O)[O-])ccc12`, 30%. For the compound `CCc1cc2ccccc2nc1SCC(=O)Nc1cc(OC)c(OC)cc1C(=O)O`, the inhibition was 6.44%.

Consider `O=C(O)c1cccc(S(=O)(=O)Nc2ccc3oc(=O)sc3c2)c1`, for which the inhibition was 89.5%. Turning to `O=C(NC1CCCCCCC1)c1ccc2c(c1)N(Cc1ccc(F)cc1)C(=O)CS2=O` (stereo not drawn), the inhibition was 23.5% (active). The same measure for `COc1ccccc1N1CCN(C(=O)c2ccc3nc[nH]c3c2)CC1`: 4.75%; for `COc1ccc(S(=O)(=O)Nc2ccc(O)c(Sc3ncn[nH]3)c2)cc1`: 18%; for `CCN(CC)CCCNC(=O)C(C)n1c2ccccc2c2nc(=O)cc(C)n21` (stereo not drawn): 3.31%. In the case of `CCOC(=O)c1c(NC(=O)CSc2nnc(-c3ccccc3)n2CC)sc(C(C)=O)c1C`, the inhibition was 5.61%. The same measure for `O=C(NC1CCCCC1)c1ccc(CNc2ccccc2)o1`: 3.72%. With `CCc1nnc(NC(=O)CN2CCN(C(=O)c3ccccc3)CC2)s1`, the inhibition is 5.2%.

On to `CNc1oc(-c2cccs2)nc1C#N`, for which the inhibition is 13%. To `CC(=NCc1ccncc1)C1=C(O)c2ccccc2C1=O` belongs 23.6% (active); to `Cc1ccc(C(=O)Nc2nc(=O)n(C(=O)c3ccccc3C)s2)cc1`, 4.83%; to `CN1CCN(c2oc(/C=C/c3ccccc3)nc2C#N)CC1`, 16.3%.

Turning to `O=C(Cn1cc(C(F)(F)F)ccc1=O)N/N=C/c1ccccc1O`, the inhibition was 1.53%.

The term inhibition denotes the drop in the measured response relative to a control, in per cent.
